Data reported in PubChem BioAssay.

assay: compound effects on lung adenocarcinoma cell viability – A549, calcein-AM fluorescence, 48 h, basal, profiling panel (AID 1162); details: higher = more signal; further: test concentration not given here

Going from `C=C(COC)/C(=C/C[C@@H](OC(C)=O)c1ccc(CO)o1)c1cnc2ccccc2c1` to `C=C(CCCC)C(=O)CC[C@@H](OC(=O)c1cccnc1)c1ccc(CO)o1`, the z-score rises from -0.11 to 0.274.

Compared with `COc1ccc(C#Cc2ccc3c(c2)[C@]2(C(=O)N3)[C@H](c3ccccc3OCCO)N3[C@H](c4ccccc4)[C@H](c4ccccc4)OC(=O)[C@H]3[C@@H]2C(=O)O)cc1`, `C=CCNC(=O)[C@@H]1[C@H]2C(=O)O[C@H](c3ccccc3)[C@H](c3ccccc3)N2[C@H](c2ccc(OCCO)cc2)[C@@]12C(=O)Nc1ccc(C#Cc3ccc(OC)cc3)cc12` is lower in z-score: 0.1 for the first, -0.717 for the second.

First: COc1ccc([Si](C)(C)[C@@H]2[C@@H](CC(=O)N3Cc4ccccc4C[C@H]3CO)O[C@]3(C(=O)N(C)c4c(Br)cc(C)cc43)[C@H]2C)cc1
Second: COc1ccc(C(=O)Nc2cccc(CN3C(=O)[C@]4(O[C@H](CCO)[C@@H]([Si](C)(C)c5ccc(OC)cc5)[C@@H]4C)c4ccccc43)c2)cc1
The z-score of the first is higher: -0.721 for the first, -4.13 for the second.

First: Cc1ccc(S[C@]2(C(=O)NCC(C)C)CC(=O)N(Cc3cc(C(F)(F)F)cc(C(F)(F)F)c3)[C@@H]2c2ccc(CO)cc2I)cc1
Second: Cc1ccc(S[C@]2(C(=O)NCC(F)(F)F)CC(=O)N(C(C)C)[C@@H]2c2ccc(CO)cc2I)cc1
The z-score of the first is lower: -0.431 for the first, 0.553 for the second.

Going from `CO[C@H]1O[C@H](CO)[C@@H](OC(=O)Nc2ccc(Br)cc2)[C@H](OC(=O)c2cc3ccccc3[nH]2)[C@H]1OC(=O)c1cc2ccccc2[nH]1` to `C=CCNC(=O)[C@H]1[C@@H]2C(=O)O[C@@H](c3ccccc3)[C@@H](c3ccccc3)N2[C@@H](c2ccc(OCCO)cc2)[C@]12C(=O)Nc1ccc(C#CC3=CCCCC3)cc12`, the z-score rises from -2.49 to -1.03.

Compared with `CCc1oc(CC[C@@H](CO)NC(=O)NCCn2cc(C3(O)CCCCC3)nn2)c(C(=O)OC)c1C(=O)OC`, `COC(=O)c1c(CC[C@@H](CO)NC(=O)N[C@@H](C)Cn2cc(C3(O)CCCCC3)nn2)oc(C(C)=O)c1C(=O)OC` is higher in z-score: -0.0645 for the first, 0.0154 for the second.

First: COc1ccc(C(=O)Nc2ccc(CN3C(=O)[C@@]4(O[C@@H](CCn5cc([C@H](O)c6ccccc6)nn5)[C@H]([Si](C)(C)c5ccc(OC)cc5)[C@H]4C)c4ccccc43)cc2)cc1
Second: COCCOC(=O)N1C(=O)[C@@]2(c3cc(C#Cc4ccc(OC)cc4)ccc31)[C@H](C(N)=O)[C@H]1C(=O)O[C@H](c3ccccc3)[C@H](c3ccccc3)N1[C@@H]2c1ccccc1OCCO
The z-score of the first is higher: -0.443 for the first, -1.25 for the second.

Compared with `Cc1ccc(C(C)CC(O)C2C=CC3C(=O)N(c4ccccc4)C(=O)C3N2Nc2ccc([N+](=O)[O-])cc2)o1` (stereo unspecified), `O=C1C2C=CC(C(O)C(c3ccccc3)c3ccccc3)N(n3cnnc3)C2C(=O)N1Cc1ccccc1` (stereo unspecified) is lower in z-score: -0.483 for the first, -1.03 for the second.

Going from `COCCCNC(=O)[C@@]1(Cc2ccccc2N=[N+]=[N-])N=C(c2ccc(OCCCO)cc2)O[C@H]1c1ccccc1N=[N+]=[N-]` to `[N-]=[N+]=NCc1ccccc1C[C@]1(C(=O)N2CCOCC2)N=C(c2ccc(OCCCO)cc2)O[C@H]1c1ccccc1N=[N+]=[N-]`, the z-score rises from -1.84 to -1.37.

Compared with `COCCOC(=O)N1C(=O)[C@@]2(c3cc(C#Cc4ccc(OC)cc4)ccc31)[C@H](c1ccccc1OCCO)N1[C@H](c3ccccc3)[C@H](c3ccccc3)OC(=O)[C@H]1[C@@H]2C(=O)N1CCN(c2ncccn2)CC1`, `COCCOC(=O)N1C(=O)[C@@]2(c3cc(C#CCNC(N)=O)ccc31)[C@H](C(=O)NC[C@H](O)c1ccccc1)[C@H]1C(=O)O[C@H](c3ccccc3)[C@H](c3ccccc3)N1[C@@H]2c1ccccc1OCCO` is higher in z-score: 0.204 for the first, 1.22 for the second.

Going from `COc1cc2c(cc1OC)CN(C(=O)[C@H]1[C@@H]3C(=O)O[C@@H](c4ccccc4)[C@@H](c4ccccc4)N3[C@@H](c3ccc(O)cc3)[C@]13C(=O)Nc1ccc(C#CC4=CCCCC4)cc13)CC2` to `O=C1O[C@H](c2ccccc2)[C@H](c2ccccc2)N2[C@H]1[C@@H](C(=O)N1CCN(c3ncccn3)CC1)[C@]1(C(=O)Nc3ccc(C#CC4=CCCCC4)cc31)[C@H]2c1ccc(O)cc1`, the z-score rises from -0.59 to 0.645.

Going from `CCCCc1cn(C[C@H](Cc2ccccc2)NC(=O)N[C@H](CO)CCc2oc(C(C)=O)c(C(=O)OC)c2C(=O)OC)nn1` to `C=C(CCCC)C(=O)CC[C@H](OC(C)=O)c1cccc(OCCO)c1`, the z-score rises from -0.601 to -0.0802.

Going from `CN(C)C(=O)[C@]1(Cc2ccccc2N=[N+]=[N-])N=C(c2ccc(OCCCO)cc2)O[C@@H]1c1ccccc1` to `CC(C)(C)OC(=O)CC[C@]1(C(=O)O)N=C(c2ccc(OCCCO)cc2)O[C@H]1c1ccccc1N=[N+]=[N-]`, the z-score rises from -0.54 to 0.559.

Compared with `C=CCNC(=O)[C@@H]1[C@H]2C(=O)O[C@H](c3ccccc3)[C@H](c3ccccc3)N2[C@H](c2ccc(OCCO)cc2)[C@@]12C(=O)Nc1ccc(C#CCCO)cc12`, `C=CCOC(=O)[C@H]1[C@@H]2C(=O)O[C@@H](c3ccccc3)[C@@H](c3ccccc3)N2[C@@H](c2ccc(OCCOC(=O)[C@H]3C[C@H]4C(=O)N[C@@H](CC(C)C)C(=O)N4[C@H]3c3ccc(O)cc3)cc2)[C@]12C(=O)Nc1ccc(I)cc12` is higher in z-score: -1.11 for the first, 0.709 for the second.

First: COC(=O)[C@@]1(Cc2ccc(OC)cc2)[C@H]2c3cc(C(=O)N4CCCC4)n(Cc4ccccc4)c3C[C@H]2CN1C(=O)c1ccccc1
Second: COC(=O)[C@@]1(Cc2ccc(OC)cc2)[C@H]2c3cc(C(=O)N(C)C)n(CCN4CNCC4=O)c3C[C@H]2CN1C(=O)c1ccccc1
The z-score of the first is higher: -0.549 for the first, -0.663 for the second.

First: CCCC[C@@H]1C[C@H]1[C@@H](NC(=O)c1ccco1)c1ccc(C(=O)OC)cc1
Second: CN(C)CCCNC(=O)[C@@]1(c2ccc([N+](=O)[O-])cc2)CC(=O)N(C2CCCCC2)[C@@H]1c1ccc(CO)cc1I
The z-score of the first is higher: -1.06 for the first, -4.33 for the second.

Compared with `CC(C)N1C(=O)[C@@]2(Cc3ccccc31)c1ccccc1C(=O)N(C1CCCCC1)[C@H]2c1ccc(CO)cc1`, `O=C1OCCC/C=C\[C@H]2OC34C=CCN(c5ccc6ccccc6c5)C(=O)[C@H]3N(CCCCCCO)C(=O)[C@@H]4C12` (stereo partly specified) is higher in z-score: -0.0998 for the first, 1.21 for the second.

Going from `CCOC(=O)C[C@H]1[C@H](OC(=O)c2ccc(C(=O)c3ccccc3)cc2)[C@@H](NC(=O)c2ccc(-c3ccccc3)cc2)c2cc(OCCCO)ccc2N1C(=O)c1ccccc1` to `C#CCN(CC=C(C)C)[C@H](CO)c1ccccc1`, the z-score falls from -0.56 to -0.589.
